Hits are enriched below; roughly 5.1% of the tested compounds scored in any of these assays.
CRFBP-R2 block – CRF-BP/CRF-R2 complex antagonism; HEK293 CRF-R2/CRF-BP, CRF-induced calcium fluorescence; inhibition, % at 11.8 µM; actives 0.59% (n = 350,000); AID 588475;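 active = inhibition of the ligand-induced calcium signal above about 50% at the single tested concentration, limit read from the data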
CRFR2-BP ag – CRF-BP/CRF-R2 complex agonism | HEK293 CRF-R2/CRF-BP, calcium dye fluorescence (FLIPR); percent of saturating CRF peptide response | actives 0.46% (n = 350,000) | activation, % at 13.2 µM | AID 588473;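 active = activation of at least 50%, plus an integration ratio under a set limit after plate pattern correction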
MPTP inh – blocks calcium-induced mitochondrial swelling; actives 1.4% (n = 360,000); AID 602449; isolated mouse mitochondria, Ca2+ swelling absorbance, 30 min; inhibition, % at 10 µM;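 active = inhibition of 50% or more, scaled per plate between neutral and stimulator controls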
ANO1 block – blocks the mouse calcium-activated chloride channel TMEM16A. Q8BHY3. HEK293 TMEM16A/YFP iodide influx fluorescence, ionomycin. normalized B-score (activity score, 25-100; higher = stronger inhibition) at 10 µM. actives 1.2% (n = 310,000). AID 588511;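 active = ratio plate-corrected score three or more library SD toward inhibition, starting fluorescence score within five deviations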;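 also: score derived from kinetic fluorescence span divided by baseline fluorescence per well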
Target sequence (Q8BHY3 whole entry, looked up): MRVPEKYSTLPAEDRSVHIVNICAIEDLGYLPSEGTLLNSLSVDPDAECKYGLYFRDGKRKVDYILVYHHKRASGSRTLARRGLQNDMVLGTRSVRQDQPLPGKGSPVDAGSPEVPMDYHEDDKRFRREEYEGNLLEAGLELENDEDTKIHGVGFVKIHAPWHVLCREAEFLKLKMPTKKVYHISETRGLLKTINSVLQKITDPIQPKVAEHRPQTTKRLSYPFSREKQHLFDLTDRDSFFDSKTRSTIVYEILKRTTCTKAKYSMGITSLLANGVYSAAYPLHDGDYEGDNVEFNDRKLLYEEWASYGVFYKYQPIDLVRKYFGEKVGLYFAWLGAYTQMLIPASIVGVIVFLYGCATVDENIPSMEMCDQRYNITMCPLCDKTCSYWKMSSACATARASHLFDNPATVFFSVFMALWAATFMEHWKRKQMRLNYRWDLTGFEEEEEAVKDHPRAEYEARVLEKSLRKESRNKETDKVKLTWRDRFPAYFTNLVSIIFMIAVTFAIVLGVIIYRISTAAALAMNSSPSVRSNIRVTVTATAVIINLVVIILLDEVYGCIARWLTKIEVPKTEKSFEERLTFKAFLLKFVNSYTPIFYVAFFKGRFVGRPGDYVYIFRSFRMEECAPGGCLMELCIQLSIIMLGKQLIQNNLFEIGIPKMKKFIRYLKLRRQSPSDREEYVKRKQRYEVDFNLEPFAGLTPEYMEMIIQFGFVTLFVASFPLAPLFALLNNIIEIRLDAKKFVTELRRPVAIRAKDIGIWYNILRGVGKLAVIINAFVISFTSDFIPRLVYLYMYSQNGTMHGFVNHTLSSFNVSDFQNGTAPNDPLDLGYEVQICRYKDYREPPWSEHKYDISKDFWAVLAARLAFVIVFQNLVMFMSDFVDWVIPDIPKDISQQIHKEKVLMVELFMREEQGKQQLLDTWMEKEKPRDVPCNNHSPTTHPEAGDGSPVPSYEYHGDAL
ANO1 activ – mouse TMEM16A channel activation, primary screen | Q8BHY3 | HEK293 TMEM16A/YFP-H148Q/I152L, iodide quench fluorescence; active compounds read low | B-score at 10 µM | actives 0.3% (n = 340,000);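 active = fluorescence-ratio B-score plate-corrected deviation score at least 3 library SD below zero, with starting fluorescence score within 5 deviations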;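 also: channel opened by trigger with iodide after compound preincubation; score built on the fluorescence ratio of max minus min over baseline; more negative score means more quench and so TMEM16A activation or potentiation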
NR3A LBD binder – modulates the human NR3A ligand-binding domain; actives 2.5% (n = 340,000); NR3A LBD differential scanning fluorimetry, Tm shift; 0% = protein alone, 100% = glycine-bound protein; Tm shift relative to glycine control, % at 25 µM; AID 1259313;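 active = melting temperature shift of at least 10% of the positive control shift, at one fixed dose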
Rh123 counter – mitochondrial membrane potential, counter-screen; shares compounds with MPTP inh; isolated mitochondria, Rhodamine 123 fluorescence; inhibition, % at 10 µM; actives 78% (n = 5,000); in the data active = inhibition above about 22%
MPTP abs DR – MPTP inhibition, dose response swelling confirmation | shares compounds with MPTP inh | isolated mitochondria swelling, absorbance | IC50, µM | actives 58% (n = 780) | AID 651561; in the data active = IC50 below about 20 µM
MPTP counter DR – active in counter-screen for permeability transition pore inhibitors; shares compounds with MPTP inh; isolated mitochondria counterscreen, fluorescence read-out; IC50, µM; actives 49% (n = 780); AID 651564; in the data active = IC50 below about 80 µM
Of the large screens only hits and unclear results are named; the others gave an inactive call (follow-up assays come after a bar, where shown).

CCOC(=O)c1cc(S(=O)(=O)NC2CCC(C)CC2)cn1C (stereo unspecified)	none
COc1cccc(C(=O)OCC(=O)Nc2ccc3c(c2)OCCO3)c1	none (no result: ANO1 block)
CSc1ccc(/C=N/N2CCN(C)CC2)cc1	none
Fc1ccc2[nH]c3c(N4CCN(c5ccccc5)CC4)ncnc3c2c1	MPTP inh 97.6 | Rh123 counter 111.5
CCN1C(=O)/C(=C\c2ccc(F)cc2)N=C1SCC(=O)NCc1ccco1	none
COc1ccc(C)cc1N(C(=O)c1snc(C(N)=O)c1N)C(C(=O)NC1CCCCC1)c1ccc(C)o1 (stereo unspecified)	none (no result: ANO1 block)
Oc1ccc(Nc2ccnc3cc(Cl)ccc23)cc1	none
Cc1[nH]c2ccccc2c1C(=O)C(C)OC(=O)C1CCC1 (stereo unspecified)	none
Cc1ccc(CNC(=O)Nc2ccc(OC(F)(F)F)cc2)n1C	none
c1ccc(CN2CCC(Nc3nc(-c4ccccc4)nc4ccccc34)CC2)cc1	MPTP inh 105.5 | Rh123 counter inactive
CC(=O)NC(=S)Nc1sc2c(c1C#N)CCCCC2	MPTP inh 84 (no result: ANO1 block) | Rh123 counter 77
O=C(NNC(=S)Nc1cccc(C(F)(F)F)c1)c1cccc(Cl)c1	MPTP inh 94, NR3A LBD binder 25 | Rh123 counter 86
Nc1cc(S(=O)(=O)c2ccc(N3CCCCC3)c(N)c2)ccc1N1CCCCC1	MPTP inh 93.5 (no result: ANO1 block, ANO1 activ, NR3A LBD binder) | Rh123 counter 105.4
CCOc1ccc(S(=O)(=O)Nc2cccc(N(C)S(C)(=O)=O)c2)cc1	MPTP inh 95 | Rh123 counter 42
Cc1ccc(OCCOC(=O)CN2C(=O)NC3(CCCC3)C2=O)cc1	none
Cc1ccc(OCc2cc(C(=O)N3CCCC3)no2)cn1	none
Clc1ccc2c(N/N=C/c3ccc(Br)cc3)ccnc2c1	MPTP inh 88.5, NR3A LBD binder 33.1 | Rh123 counter 73.5
CN(C(=S)Nc1ccc(SC(F)F)cc1)c1ccc(O)cc1	MPTP inh 97 | Rh123 counter 82
O=C(Nc1ccc(F)c(Cl)c1)Nc1csc2ccccc12	MPTP inh 76.1, NR3A LBD binder 39.1 | Rh123 counter 68.0
COc1ccc(-c2csc(NC(=O)c3ccccc3NS(=O)(=O)c3ccc(C)cc3)n2)cc1	CRFBP-R2 block 58, MPTP inh 104, ANO1 block 100, NR3A LBD binder 29 | Rh123 counter inactive
COc1ccc(Cl)cc1-c1nc(SCC(=O)N(C)C2CCS(=O)(=O)C2)n[nH]1 (stereo unspecified)	none (no result: ANO1 block)
O=C(N/N=C/c1ccccc1)c1[nH]c2ccc(Br)cc2c1-c1ccccc1	MPTP inh 86.3, NR3A LBD binder 26.6 | Rh123 counter 90.2
CCOC(=O)CSc1nnc(NCC(=O)OC(C)C)c(=O)[nH]1	MPTP inh 63 | Rh123 counter inactive | MPTP abs DR inactive | MPTP counter DR inactive
O=C(c1cc2cc(Br)ccc2o1)N1CCN(c2ccccc2)CC1	none
S=C(NCCc1ccccc1)N/N=C/c1ccc(Cl)cc1	none
Fc1ccc(OCCCn2ccnc2)cc1	none
Cc1ccc(S(=O)(=O)N2CCCCC2)cc1NC(=O)c1c(-c2ccccc2)noc1C	none (no result: ANO1 block)
Cc1ccccc1-c1cc2nc(NCc3cccnc3)n(C)c(=O)c2s1	none (no result: CRFBP-R2 block, CRFR2-BP ag, ANO1 block, ANO1 activ, NR3A LBD binder)
N#C/C(=C\c1cccc(Oc2ccc(C(F)(F)F)cc2[N+](=O)[O-])c1)c1nc2ccccc2[nH]1	MPTP inh 155 | Rh123 counter 105
O=C1c2ccccc2C(=O)C12OC2c1ccc(Cl)cc1 (stereo unspecified)	none (no result: CRFBP-R2 block, CRFR2-BP ag, MPTP inh, ANO1 activ, NR3A LBD binder)
Cc1cccc2sc(NC(=O)CSc3nc4ccccc4o3)nc12	MPTP inh 70 | Rh123 counter inactive | MPTP abs DR inactive | MPTP counter DR 6.1
COc1ccc(NC(=O)NN2CCN(C)CC2)cc1OC	none
Cc1cc(Cn2nc(-c3ccccc3)cc2C(=O)NCc2cccc(C(F)(F)F)c2)on1	MPTP inh 63 | Rh123 counter 98
COc1cc(CC2COC(=O)C2(O)Cc2ccc(O)c(OC)c2)ccc1O (stereo unspecified)	none
CC(=O)Nc1ccc2c(c1)C(=O)c1ccccc1C2=O	none
Cc1ccc(NC(=O)CSC(N)=O)cc1Cl	none
COc1ccc(Cl)cc1C(=O)Nc1ccc(CN2CCCCC2)cc1	MPTP inh 57 | Rh123 counter inactive | MPTP abs DR 7.1 | MPTP counter DR inactive
CCCCOC(=O)c1[nH]c2c(c1C)C(=O)CC(c1cc(OC)c(OC)c(OC)c1)C2 (stereo unspecified)	MPTP inh 69.9 | Rh123 counter 90.2
COC(=O)c1sccc1NC(=O)c1c(Cl)cnn1C	none
Cc1ccccc1CN1C(=O)C(C)Sc2ccc(-c3ccco3)cc21 (stereo unspecified)	none (no result: CRFBP-R2 block, CRFR2-BP ag, ANO1 block, ANO1 activ, NR3A LBD binder)
CCOC(=O)Cc1nnc2c(Nc3ccccc3F)nc3nonc3n12	MPTP inh 92.2 | Rh123 counter 124.9
Cc1cc(C)cc(OCCCC(=O)O)c1	none
CN1CCN(c2ccc(Cl)cc2NC(=O)/C=C/c2cccc(F)c2)CC1	MPTP inh 74 | Rh123 counter inactive | MPTP abs DR 6.8 | MPTP counter DR inactive
COCCOc1ccc(C(F)(F)F)cc1NC(=O)c1ccc(C)cc1	MPTP inh 58.0 | Rh123 counter inactive | MPTP abs DR 15.3 | MPTP counter DR inactive
O=C(COC(=O)c1cc[n+]([O-])cc1)Nc1ccc([N+](=O)[O-])cc1C(F)(F)F	none (no result: ANO1 block)
COC(=O)c1ccccc1S(=O)(=O)NNC(=O)C12CC3CC(CC(C3)C1)C2	none (no result: ANO1 block)
Cc1ccc([C@H]2N[C@]3(CCCN(Cc4cccn4C)C3=O)[C@H]3C(=O)N(C)C(=O)[C@@H]23)cc1	none (no result: ANO1 block, ANO1 activ, NR3A LBD binder)
COc1ccc(Nc2sc(C(=O)c3ccc(Cl)cc3)c(N)c2C(=O)Nc2ccccc2OC)cc1	MPTP inh 68 | Rh123 counter 75
O=c1[nH]c2ccc(NC(=S)Nc3ccc(Cl)cc3)cc2[nH]1	MPTP inh 56.1 | Rh123 counter 102.8
C[C@H]1CN([C@@H](C)CO)C(=O)CCCn2nncc2CO[C@H]1CN(C)S(=O)(=O)c1ccc(F)cc1	none (no result: ANO1 block, ANO1 activ, NR3A LBD binder)
COC(=O)Cn1ncn2cccc2c1=O	none

High-throughput results from PubChem BioAssay.
